From PubChem BioAssay AID488856 (Sanford-Burnham Center for Chemical Genomics, 2010)
Among all 1,400 compounds or so, about 50 (4%) were called active. Not all results are given here. Values without a mark were called inactive.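 How the source made its calls: active means mean inhibition across replicates above about 26% (limit read from the data); inactive means the rest.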

These compounds were tested against Caspase-3 (Homo sapiens) (UniProt P42574) (assay: CASP3 inhibitor validation, counterassay for project on UBE2N polyubiquitination blockers, biochemical, one dose (AID 488856;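 further: plate controls were DMSO with caspase-3 for no effect and DMSO wells lacking enzyme for full effect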)). Conditions: Recombinant caspase-3, Caspase-Glo 3/7 luminescence, 60 min; at 20 µM; stronger effect = higher value.
Chain of Caspase-3 (Homo sapiens) (P42574 whole entry, looked up): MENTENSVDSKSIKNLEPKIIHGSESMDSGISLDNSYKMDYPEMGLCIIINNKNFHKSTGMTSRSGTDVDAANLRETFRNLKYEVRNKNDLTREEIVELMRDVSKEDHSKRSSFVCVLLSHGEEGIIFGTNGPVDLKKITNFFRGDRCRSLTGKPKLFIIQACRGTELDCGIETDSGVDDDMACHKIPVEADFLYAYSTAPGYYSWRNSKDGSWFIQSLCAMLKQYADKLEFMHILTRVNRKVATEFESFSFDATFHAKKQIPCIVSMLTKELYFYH

SMILES	inhibition
CCCCN(CCCC)CCC(O)c1cc2c(Cl)cc(Cl)cc2c2cc(C(F)(F)F)ccc12 (stereo not given)	3.4%
CCOC(=O)[C@@H]1[C@H]2COc3cc(OC)ccc3[C@H]2N2C(=O)N(c3ccc(F)cc3)C(=O)[C@]12C	3.4%
CCCOc1ccc(Cl)cc1Nc1nc(NCCO)nc(N2CCCC2)n1	6.6%
COc1ccc(/C=N\NC(=O)c2sc(N)nc2C)cc1OC	23%
CCOC(=O)c1cccc(NS(=O)(=O)c2c(C(=O)N3CCCCCC3)c(C)n(C)c2C)c1	-2.7%
CCCCN(C)CCCNC(=O)c1cc(-c2cccs2)nc2ccccc12	-3.7%
C#CCOCCOCCOCCNc1nc(N2CCN(C(=O)C([C@@H](C)CC)n3cc(C(N)COC(=O)C(F)(F)F)nn3)CC2)nc(N2CCN(C(=O)[C@H](CCCCN)n3cc(C(N)CC(C)C)nn3)CC2)n1 (stereo not given in full)	-1%
COC(=O)c1cc(-c2cccs2)nc2ccccc12	-2.9%
C#CCOCCOCCOCCNc1nc(N2CCN(C(=O)CCCCCCCCCCNC(=O)[C@H](CCCCN)n3cc(C)nn3)CC2)nc(N2CCN(C(=O)CCCCCCCCCCNC(=O)[C@H](CO)n3cc(CCCSC)nn3)CC2)n1	-3.2%
COc1ccc(-n2nnnc2-c2nc3ccccc3s2)cc1	85.5% (active)
Cc1cc(C)c(NC(=O)C[N+](C)(C)CC(O)COc2cccc3ccccc23)c(C)c1 (stereo not given)	-2.3%
c1ccc2c(CCN3CCNC[C@H]3Cc3cccc4ccccc34)cccc2c1	5%
NC(N)=Nc1nc(-c2ccccc2)c2cc(Cl)ccc2n1	-2.7%
Cc1nc(N2CCN(c3ccccn3)CC2)c2c(C)c(C(=O)Nc3ccc(F)cc3)sc2n1	-2.6%
Cc1ccc(C(=O)N/C(=C/c2ccc(-c3cccc([N+](=O)[O-])c3)o2)C(=O)NCCCN(C)C)cc1	-0.7%
COc1ccc2sc(-c3ccc(S(C)(=O)=O)cc3)c(C#Cc3cncn3C)c2c1	0.2%
C#CCOCCOCCOCCNc1nc(N2CCN(C(=O)C(Cc3ccc(O)cc3)n3cc(C(N)CC(C)C)nn3)CC2)nc(N2CCN(C(=O)C(Cc3ccc(O)cc3)n3cc(C(N)C(C)CC)nn3)CC2)n1 (stereo not given)	0.7%
CC1(C)Cc2ccccc2-c2[nH]c(=S)[nH]c(=O)c21	2.3%
CN1CCC(CN)(N2CCN(c3ccccc3)CC2)CC1	-2.2%
NC(=O)NC(CC(=O)NNC(=O)c1ccccn1)c1ccc(Cl)cc1 (stereo not given)	-0.9%
CC1CN(C(=O)CCC(=O)NCCCN2CCC(Cc3ccccc3)CC2)c2cc(Cl)ccc2O1 (stereo not given)	0.6%
Cc1c(CN2CCC(CO)(CCOc3ccccc3)CC2)[nH]c2ccc(Cl)cc12	-3.8%
COc1ccc(-c2nnc3ccc(SCc4ccccc4)nn23)cc1	-6.5%

SMILES	inhibition
CCN(CC)CCC(c1cc(OC)c(OC)c(OC)c1)c1c(OC)cc(OC)c2c(-c3ccccc3)cc(=O)oc12 (stereo not given)	-2%
COc1ccccc1NC(=O)CSc1nnc(-c2ccoc2C)n1CCc1ccccc1	-0.3%
Cc1ccc(NC2=C(Cl)C(=O)OC2OC(=O)c2ccccc2C)cc1 (stereo not given)	0.6%
CC1CC(C)(C)n2c(O)c(N=NC(N)=S)c3cccc1c32 (stereo not given)	-2.8%
CCOc1ccc(N(C(=O)c2snc(C(N)=O)c2N)C(C(=O)NCC2CCCO2)c2c[nH]c3ccccc23)cc1 (stereo not given)	-4.2%
O=C(COC(=O)Cn1cnc2ccccc2c1=O)NCc1ccccc1Cl	-0.6%
OCCNc1nc(Nc2ccc(Cl)c(Cl)c2)nc2ccccc12	-0.1%
COc1ccc(N(C(=O)c2snc(C(N)=O)c2N)C(C(=O)NC2CCCC2)c2ccco2)cc1OC (stereo not given)	-0.3%
S=c1nc2ccccc2c2nc(-c3cccnc3)[nH]n12	16%
COc1ccc2sc(-c3ccccc3OC)c(-c3ccc(OCCN4CCCC4)cc3)c2c1	-2.6%
CCCC[C@@H]1CN=C(N)N1CCc1cc(C(F)(F)F)cc(C(F)(F)F)c1	0.9%
O=C(CCCCCN1C(=O)c2cccc3cccc(c23)C1=O)NCc1ccco1	-1.7%
COc1ccc(-c2sc3ccccc3c2-c2ccc(OCCN3CCOCC3)cc2)cc1	0.1%
CN(C)CCCN(C(=O)c1ccc(S(=O)(=O)N2CCCCCC2)cc1)c1nc2cc3c(cc2s1)OCCO3	1.4%
CCOCCCNC(=O)c1cn(CC(C)C)c(=O)c2c1c1ccccc1n2C	-2.3%
NC(N)=N/N=C/c1ccc(OCc2ccc(Cl)cc2Cl)cc1	-1.8%
Cc1cccc(-c2nc3ccc(C(=O)NCCN4CCN(C)CC4)cc3nc2-c2cccc(C)c2)c1	-4%
Cc1ncc(CO)c(/C=N/NC(=O)c2cccc(S(=O)(=O)N3CCCC3)c2)c1O	-0.5%
COc1ccccc1-c1sc2ccccc2c1-c1ccc(C(C)=O)cc1	12.1%
C[C@@H](CN1CCC[C@H]1CN1C(N)=NC[C@@H]1Cc1ccccc1)N1C[C@@H](Cc2ccccc2)N(CCCC2CCCC2)C1=N	1.4%
CC[C@@H](C)[C@@H]1CN([C@@H](C)CN2CCC[C@H]2CN2C(N)=NC[C@H]2C(C)C)C(=N)N1CCc1ccc(Cl)c(Cl)c1	2.5%
C=C1c2c(Cl)ccc(O)c2C(O)=C2C(=O)[C@]3(O)C(O)=C(C(N)=O)C(=O)[C@@H](N(C)C)[C@@H]3[C@@H](O)C12 (stereo not given in full)	1.1%
